About 770 (37%) of roughly 2,100 compounds were called active. This is one part of the list. Unmarked numbers belong to inactive results.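 The calls were made as follows: active = by-eye trace score of 1 for enhancers or -1 for inhibitors, so actives lie on both sides (some results past the limit were not filed as active); inactive = score 0, or 3 fluorescent, or 4 baseline rise.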

Chain of G protein-activated inward rectifier potassium channel 2 (Homo sapiens) + G protein-activated inward rectifier potassium channel 1 (Homo sapiens) (P48051 whole entry, looked up): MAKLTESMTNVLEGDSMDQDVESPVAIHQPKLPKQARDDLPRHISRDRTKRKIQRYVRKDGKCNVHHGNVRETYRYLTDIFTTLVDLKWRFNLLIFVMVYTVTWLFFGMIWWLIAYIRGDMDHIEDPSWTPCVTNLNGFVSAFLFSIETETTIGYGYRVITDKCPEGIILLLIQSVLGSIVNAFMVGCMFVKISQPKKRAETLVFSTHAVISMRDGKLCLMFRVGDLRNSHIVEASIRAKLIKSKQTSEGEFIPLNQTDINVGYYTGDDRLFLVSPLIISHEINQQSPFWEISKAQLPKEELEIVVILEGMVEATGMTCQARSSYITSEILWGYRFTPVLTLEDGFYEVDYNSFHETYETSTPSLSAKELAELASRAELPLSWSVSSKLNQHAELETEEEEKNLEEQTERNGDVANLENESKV
Chain of G protein-activated inward rectifier potassium channel 2 (Homo sapiens) + G protein-activated inward rectifier potassium channel 1 (Homo sapiens) (P48549 whole entry, looked up): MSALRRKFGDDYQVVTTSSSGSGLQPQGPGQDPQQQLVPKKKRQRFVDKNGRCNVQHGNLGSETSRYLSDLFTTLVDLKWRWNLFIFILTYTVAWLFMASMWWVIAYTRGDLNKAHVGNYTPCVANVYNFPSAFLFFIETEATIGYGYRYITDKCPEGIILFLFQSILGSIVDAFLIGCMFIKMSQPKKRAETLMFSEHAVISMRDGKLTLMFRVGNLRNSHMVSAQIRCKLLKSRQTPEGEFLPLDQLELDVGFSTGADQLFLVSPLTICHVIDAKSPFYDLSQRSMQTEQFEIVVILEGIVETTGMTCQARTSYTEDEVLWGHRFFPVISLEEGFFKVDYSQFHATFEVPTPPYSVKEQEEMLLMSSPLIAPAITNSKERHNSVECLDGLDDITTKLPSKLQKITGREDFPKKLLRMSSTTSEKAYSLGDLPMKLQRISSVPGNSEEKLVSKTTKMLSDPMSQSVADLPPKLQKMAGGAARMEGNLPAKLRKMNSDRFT

This assay concerns the target G protein-activated inward rectifier potassium channel 2 (Homo sapiens) + G protein-activated inward rectifier potassium channel 1 (Homo sapiens) (UniProt P48051+P48549). In words: GIRK1/2 thallium flux modulators, retest, confirmation, cell-based, HEK293 rmGlu8/hGIRK1/2, FluoZin-2 (AID 623911). The note with it: HEK293 rmGlu8/hGIRK1/2, thallium flux FluoZin-2; actives lie on both sides; glutamate co-added at its EC20 level.
`CCOC(=O)C1CCN(C(=O)N(C)C)CC1`: the manual score is 0.
For `CCOc1cc(C)nc(N2CCN(C3CCCCC3)CC2)n1` the value was -1 (active).
On to `CCOC(=O)c1c(NC(=O)CSc2nnc(Cc3csc(N)n3)n2C)sc(C)c1C`, for which the manual score was -1 (active).
Next, `COc1ccc(C(=O)Nc2ccc(S(=O)(=O)NCc3ccco3)cc2)cc1OC`: 0; `COc1ccc(C2c3ccc4ccccc4c3Oc3ncn(CCN4CCOCC4)c(=N)c32)cc1` (stereo not drawn): -1 (active).
For `COc1ccc(NC(=O)NC(C)c2ccncc2)cc1OC` (stereo not drawn) the value was 0; for `COc1ccc(OC)c(NC(=O)C2CC(=O)N(c3ccc(Br)cc3)C2)c1` (stereo not drawn), 0; for `CCSc1ccccc1C(=O)Nc1cccnc1`, 0.
For `CC(C)Cc1nnc(NC(=O)CSc2nc(=O)cc(N)n2-c2ccccc2)s1` the value was 0; for `O=C(NC(=S)N1CCN(Cc2ccccc2)CC1)c1ccccc1`, 1 (active).
As to `COc1ccc(-c2c(S(=O)(=O)c3ccccc3)cnn2-c2ccccc2)cc1`, the manual score was -1 (active).
As for `COc1ccc(CCC(=O)NCc2cnn(C)c2)cc1`, the manual score is 0.
In the case of `N#CC1=C(N)Oc2n[nH]c(-c3cccs3)c2C1c1ccco1` (stereo not drawn), the manual score was 3.
For `Cc1ccc(Nc2cc(C)nn2-c2nc(C)cc(=O)[nH]2)cc1` the value was 1 (active); for `CCc1cc(C(=O)NNC(=S)Nc2cccc(C)c2)cs1`, 1 (active).
Next, `Cc1ccc(CSc2nc3ccncc3[nH]2)cc1`: 0.
Next, `COCCCN(C(=S)Nc1cccc(Cl)c1)C(C)c1ccncc1` (stereo not drawn): 0; `C/C(=N\NC(=O)c1ccccc1)c1nc2ccccc2n1C`: 0; `CCOc1cc(/C=N/NC(=O)CNc2cccc(C)c2)ccc1OC(=O)c1ccccc1`: 0.
As for `Cc1sc2nc(C(C)C)nc(SCC(=O)NCc3ccco3)c2c1C`, the manual score was 1 (active).
Next, `N#CCN1C(=S)N=C(Nc2cccc(Cl)c2)C12CCCCC2`: 0.5; `NC(=O)SCC(=O)Nc1ccc(Cl)cc1`: 1 (active); `COCCCNc1c2c3c(cccc3[nH]c1=O)C(=O)c1ccccc1-2`: 3.
For `CCN1CCCC1CNC(=O)CSCc1nc(-c2ccccc2C)oc1C` (stereo not drawn), the manual score was -1 (active).
For `CCN1CCCC1CNC(=O)C1CCN(Cc2nc(-c3cccc(Br)c3)oc2C)CC1` (stereo not drawn) the value was -1 (active); for `O=C(COc1ccc(Cl)cc1Cl)NNC(=S)Nc1ccc(F)cc1`, 0; for `CC(C)N=c1scc(-c2cccs2)n1/N=C/c1ccc(O)c(O)c1O`, 0.
For `CCCCn1c(-c2csc(C(C)C)c2)n[nH]c1=S` the value was 0; for `Cc1cc(C)c2[nH]c(=S)cc(C)c2c1`, 1 (active); for `CC1(C)Cc2ccccc2-c2nnc(SCC(=O)Nc3nc4ccccc4s3)n21`, 0.
Take `CN(C)c1nc2n(c(=O)n1)C(C#N)CS2` (stereo not drawn): the manual score was 0.
For the compound `Cc1cc([N+](=O)[O-])ccc1-c1ccc(C2Nc3ccccc3C(=O)N2O)o1` (stereo not drawn), the manual score was 0.
Next, `CN1C=CC2=C(C#N)C(N)C(C#N)(C#N)C(c3ccccc3)C2C1` (stereo not drawn): 3; `c1ccc(-c2nnc3ccc(N4CCCC4)nn23)cc1`: 0; `CCCCCCc1cc2cc(-c3nnc(-c4cc(OC)c(OC)c(OC)c4)o3)c(=O)oc2cc1O`: 3.
For `CCOC(=O)CSc1nnc(-c2ccccc2OC)o1` the value was -0.5.
For `COc1cccc(NC(=O)CSc2nnc(-c3ccoc3C)n2-c2ccccc2)c1` the value was -0.5; for `c1ccc2c(N3CCCCCC3)nc(-c3ccncc3)nc2c1`, -1 (active).
For the compound `O=C(N/C(=N\O)c1ccccc1)Nc1ccc(Cl)cc1`, the manual score was 0.
In the case of `CN1CCN(C(=O)Nc2cccc3ccccc23)CC1`, the manual score is 0.
Next, `CC(=O)c1cccc(NC(=S)NC(=O)c2cccc(C)c2)c1`: 0; `Cc1ccc(NC(=S)c2nc3ccccc3[nH]2)cc1`: 1 (active); `O=C1C2C3C=CC(C3)C2C(=O)N1/N=C/c1cn(Cc2ccccc2)c2ccccc12` (stereo not drawn): 0.
Next, `Fc1ccc(NC(=S)N/N=C/c2ccc(F)c(F)c2)c(F)c1`: 1 (active); `Cc1oncc1C(=S)Nc1ccccc1`: 0; `O=C(c1csc2c1CCCC2)N1CCN(c2ccc(F)cc2)CC1`: -1 (active).
For `O=C(O)CCCCCNc1nc2ncn(Cc3ccccc3)c2c(=O)[nH]1` the value was 0.
Regarding `CC(=O)/C(=N\Nc1ccc(Cl)cc1Cl)Sc1cccc2cccnc12`, the manual score was 0.
As to `CCCn1c(SCc2nc3sc(C)c(C)c3c(=O)[nH]2)nc2ccccc2c1=O`, the manual score is 0.
Turning to `Cc1ccc(C2C3=C(NCCN=C3c3ccccc3)C(=O)N2c2ccccc2)cc1` (stereo not drawn), the manual score is -1 (active).
Take `S=C1NC(c2ccccc2)=NCN1c1ccc(Cl)cc1`: the manual score is 0.5.
For `CCN(CC)c1nc(C)nc2c1cnn2CCc1ccccc1` the value was 0; for `O=C(NC(Nc1nc2ccc([N+](=O)[O-])cc2s1)(C(F)(F)F)C(F)(F)F)c1ccccc1`, 1 (active); for `CCOC(=O)C1=NNC(C(=O)c2ccc(OC)cc2)C1c1ccccc1` (stereo not drawn), 0.
For `COc1ccc(Nc2nc(-c3cccc([N+](=O)[O-])c3)nc3ccccc23)cc1` the value was 0; for `Cc1oc(-c2ccccc2F)nc1CS(=O)(=O)CC(=O)NCCN(C)C1CCCCC1`, -1 (active); for `Cc1ccc(N=Nc2ccc(O)c3ncccc23)cc1`, 0.
For `COC(=O)c1nc(NC(C)=O)n[nH]1` the value was 0; for `O=C(Nc1nnc(SCc2ccc(F)cc2)s1)C1CC(=O)N(c2ccc3c(c2)OCCO3)C1` (stereo not drawn), 0; for `Cc1ccc(C(=O)NNc2nc3ccccc3nc2C(F)(F)F)cc1`, 1 (active).
As to `O=C(Oc1ccccc1)c1cccc(COC(=O)c2cnccn2)c1`, the manual score was 0.
`COc1cccc(N(CC(=O)Nc2cccc(C(C)=O)c2)S(C)(=O)=O)c1`: the manual score is 0.
As for `O=C(CCN1C(=O)COc2ccccc21)NCCCN1CCc2ccccc2C1`, the manual score is 0.
For `COc1ccc(-c2nnc(NC(=O)c3ccc(F)cc3)o2)cc1` the value was 1 (active).
As for `O=C(/C=C/c1ccc(Cl)cc1)NC(=S)NN1CCCCC1c1cccnc1` (stereo not drawn), the manual score is 0.
Next, `O=C(CN1CCOCC1)Nc1ccc(C2CCCCC2)cc1`: 1 (active); `CCOC(=O)Cc1csc(NC(=S)NC(=O)c2ccccc2C)n1`: 1 (active).
With `Cc1cccc(NC(=S)NC(=O)c2cccs2)n1`, the manual score was 1 (active).
For `Cc1nc(SC2CCOC2=O)c2c(C)c(C)sc2n1` (stereo not drawn) the value was 1 (active); for `C(/C=C/C=C/Nc1ccccc1)=Nc1ccccc1`, 3.
For `Cc1ccc(C(=O)CC(=O)COc2ccc(Cl)cc2)cc1` the value was 0.
In the case of `CCCC1COC(Cn2cncn2)(c2ccc(C)cc2)O1` (stereo not drawn), the manual score was 0.
For `Fc1ccccc1CNC(=S)Nc1ccc(Cl)cc1`, the manual score was 1 (active).
Take `CCOC(=O)c1ccc(NC(=S)NC(=O)COc2ccccc2)cc1`: the manual score is 0.5.
Take `Cc1ccc(CN2C3=NCCCN3c3ccccc32)cc1`: the manual score was -1 (active).
Take `CCOC(=O)c1c(NC(=S)NCCc2ccccc2)sc2c1CC(C(C)C)OC2` (stereo not drawn): the manual score is 0.
Regarding `Cc1cccc2c1nc(-c1ccccc1)n1cnnc21`, the manual score was 0.
For `Cc1ccc(NC(=S)Nc2ccc(Cl)c(Cl)c2)c(OC(F)F)c1` the value was 1 (active).
For `COc1ccc(OC)c(-c2c3cc(O)c(=O)cc-3oc3cc(O)c(O)cc23)c1` the value was 0.
Next, `CCCCCCN1C2=NCCN2c2ccccc21`: -1 (active); `O=C(Nc1nc2ccccc2s1)c1cc(-c2ccccc2)nn1-c1ccccc1`: 0.
For the compound `CCC(NC(=O)c1ccccc1O)c1ccccc1` (stereo not drawn), the manual score was 0.
For `COc1ccc(C(=O)CC(=O)C(=O)NCCc2cccc(C)c2)cc1` the value was 0.5.

Values taken from PubChem BioAssay AID623911 (Vanderbilt High Throughput Screening Facility, 2012).
